Data published in PubChem BioAssay (EPA / NIEHS).
Records with an inconclusive call do not appear. Active and inactive are the calls of the source. Rule for the calls, unless noted: active = hit-call score of the fitted dose curve at least 0.9, where 1 is the maximum; inactive = score below 0.9.

Tests used:
[1] = ACEA_ER_80hr: ACEA Biosciences xCELLigence Real-Time Cell Analysis on Estrogen Receptor Agonism for Proliferation (AID 2282667; active = hit-call score of the fitted dose curve at least 0.9, where 1 is the maximum); settings: T47D proliferation, impedance (xCELLigence), 80 h
Method in brief: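 Real-time impedance growth kinetics of human T-47D breast cells read 80 h after dosing, gain-of-signal fitted relative to DMSO. Compounds: 1:4 serial series, top final concentration 100 uM, n = 2.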

[2] = APR_HepG2_MicrotubuleCSK_1hr: Apredica 1-hour HepG2 Assay for Microtubule CSK Stabilty (AID 2282669); settings: HepG2 microtubule cytoskeleton imaging, actives raise or lower the signal
Method in brief: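 HepG2 cells exposed 1 h to 0.39–200 uM compound (0.5% DMSO, duplicates), then formaldehyde-fixed, permeabilized and immunostained for alpha-tubulin with Hoechst nuclei. Imaged by ArrayScan high-content analysis; bidirectional fit versus DMSO.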

[3] = APR_HepG2_NuclearSize_1hr: Apredica 1-hour HepG2 Assay for Nuclear Size (AID 2282670); settings: high-content imaging, actives raise or lower the signal
Method in brief: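 HepG2 cells dosed 1 hr with 0.39–200 uM compound (0.5% DMSO), formaldehyde-fixed, Hoechst 33342-stained and imaged at 20x; nuclear diameter from nuclear stain, fitted bidirectionally against DMSO.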

[4] = APR_HepG2_p53Act_1hr: Apredica 1-hour HepG2 Assay for p53 Activation (AID 2282671); settings: high-content imaging, actives raise or lower the signal
Method in brief: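 HepG2 cells treated 1 h with compound at 0.39–200 uM (10 concentrations, duplicate) in 0.5% DMSO. Formaldehyde-fixed, permeabilised cells immunostained for p53 with Hoechst 33342; high-content imaging, bidirectional fit versus DMSO.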

[5] = APR_HepG2_MitoticArrest_1hr: Apredica 1-hour HepG2 Assay for Mitotic Arrest (AID 2282672); settings: high-content imaging, actives raise or lower the signal
Method in brief: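 HepG2 cells exposed 1 hr to compounds at 0.39–200 uM (0.5% v/v DMSO final), then fixed in 3.7% formaldehyde and immunostained for phospho-histone H3 with Hoechst 33342. Mitotic arrest scored by automated fluorescence imaging, fitted bidirectionally versus DMSO.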

[6] = APR_HepG2_P-H2AX_1hr: Apredica 1-hour HepG2 Assay for H2AX Phosphorylation (AID 2282673); settings: high-content imaging, actives raise or lower the signal
Method in brief: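 HepG2 dosed 1 hr at 0.39-200 uM (0.5% DMSO final), duplicate. Fixed in 3.7% formaldehyde, Triton permeabilized, immunostained for phospho-histone H2A.x (1:200) with Hoechst 33342; ArrayScan 20x imaging, bidirectional fit vs DMSO.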

[7] = APR_HepG2_MitoMass_1hr: Apredica 1-hour HepG2 Assay for Mitochondrial Mass (AID 2282674); settings: high-content imaging, actives raise or lower the signal
Method in brief: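 HepG2 cells dosed 1 hr with 0.39-200 uM compound (0.5% DMSO), duplicate wells. Mitochondria stained with 250 nM MitoTracker Red CMXRos for 30 min before formaldehyde fixation, imaged at 20x by ArrayScan; bidirectional fit versus DMSO.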

[8] = APR_HepG2_MitoMembPot_1hr: Apredica 1-hour HepG2 Assay for Mitochondrial Membrane Potential (AID 2282675); settings: imaging, actives raise or lower the signal
Method in brief: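 HepG2 cells dosed 1 hour with 0.39–200 uM compound in duplicate, 0.5% DMSO final. MitoTracker Red CMXRos (250 nM, 30 min) loaded before formaldehyde fixation; fluorescence quantified by high-content imaging, bidirectional fitting versus DMSO.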

[9] = APR_HepG2_CellCycleArrest_24hr: Apredica 24-hour HepG2 Assay for Cell Cycle Arrest (AID 2282905); settings: imaging, actives raise or lower the signal;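 note: cell cycle arrest scored as ratio of 2N to 4N nuclear DNA content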
Method in brief: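 Cell cycle arrest is scored from nuclear DNA content measured by high-content imaging of Hoechst 33342-stained HepG2 cells following 24-hour treatment at ten concentrations up to 200 uM, with DMSO as baseline.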

[10] = APR_HepG2_NuclearSize_24hr: Apredica 24-hour HepG2 Assay for Nuclear Size (AID 2282907); settings: high-content imaging, actives raise or lower the signal
Method in brief: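 Compounds in DMSO (final 0.5%) were added to human HepG2 hepatoma cells at ten concentrations up to 200 uM for 24 hr. Fixed nuclei were stained with Hoechst 33342, and nuclear diameter was quantified from automated images.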

[11] = APR_HepG2_CellLoss_24hr: Apredica 24-hour HepG2 Assay for Cell Loss (AID 2282908); settings: high-content imaging;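 for AC50: fit in both directions so a hit may be cell loss or gain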
Method in brief: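 Cell number is quantified by fluorescence imaging of Hoechst 33342-stained nuclei following dosing at 0.39–200 uM in 0.5% DMSO. Curves are fitted in both directions from the DMSO baseline.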

[12] = APR_HepG2_MicrotubuleCSK_24hr: Apredica 24-hour HepG2 Assay for Microtubule CSK Stabilty (AID 2282909); settings: HepG2 microtubule cytoskeleton imaging, actives raise or lower the signal
Method in brief: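 Steps: dose HepG2 for 24 h (0.39–200 uM, 0.5% DMSO); fix 30 min in 3.7% formaldehyde at room temperature; permeabilize; stain alpha-tubulin 60 min; image microtubule cytoskeleton at 20x. Signal change fitted in both directions relative to DMSO.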

[13] = APR_HepG2_MitoticArrest_24hr: Apredica 24-hour HepG2 Assay for Mitotic Arrest (AID 2282910); settings: high-content imaging, actives raise or lower the signal
Method in brief: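 HepG2 human liver cells were exposed to compounds at 0.39–200 uM (10 concentrations, duplicate) in 0.5% v/v DMSO for 24 hr, then fixed and immunostained for phospho-histone H3 with Hoechst 33342. Mitotic arrest came from HCS fluorescent imaging, fitted bidirectionally against DMSO.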

[14] = APR_HepG2_MitoMass_24hr: Apredica 24-hour HepG2 Assay for Mitochondrial Mass (AID 2282912); settings: high-content imaging, actives raise or lower the signal
Method in brief: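 The liver line HepG2 was dosed in duplicate across a 0.39–200 uM series, with final DMSO held at 0.5% v/v, and harvested at 24 hr. High-content imaging measured mitochondrial dye staining.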

[15] = APR_HepG2_p53Act_24hr: Apredica 24-hour HepG2 Assay for p53 Activation (AID 2282913); settings: high-content imaging, actives raise or lower the signal;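 note: p53 protein immunofluorescence averaged per cell in HepG2 with Hoechst nuclei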
Method in brief: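 Fluorescence imaging of formaldehyde-fixed HepG2 cells labelled for p53 and with Hoechst, 24 h after dosing (0.39–200 uM, duplicate wells, 0.5% v/v DMSO). Signal fitted in both directions relative to DMSO.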

[16] = APR_HepG2_CellCycleArrest_72hr: Apredica 72-hour HepG2 Assay for Cell Cycle Arrest (AID 2282914); settings: high-content imaging, actives raise or lower the signal
Method in brief: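 Read-out: nuclear DNA content from Hoechst 33342 high-content imaging (20x, six fields/well) after 3.7% formaldehyde fixation, fitted bidirectionally against DMSO. Treatment was 72 h in HepG2, ten concentrations 0.39–200 uM, duplicate, 0.5% DMSO.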

[17] = APR_HepG2_MitoMembPot_24hr: Apredica 24-hour HepG2 Assay for Mitochondrial Membrane Potential (AID 2282911); settings: imaging, actives raise or lower the signal
Method in brief: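 Mitochondrial membrane potential imaged via MitoTracker Red CMXRos (250 nM, 30 min pre-fixation) in fixed HepG2 cells with Hoechst nuclear identification. Ten concentrations 0.39–200 uM, 24 h treatment, 0.5% DMSO; CCCP as positive control.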

[18] = APR_HepG2_CellLoss_1hr: Apredica 1-hour HepG2 Assay for Cell Loss (AID 2282668); settings: high-content imaging;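 note: curves fitted both ways against DMSO so gain or loss of cells counts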
Method in brief: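 HepG2 cells were treated for 1 h with compound at 0.39–200 uM, in duplicate, in 0.5% DMSO. After formaldehyde fixation, Hoechst 33342-stained nuclei were imaged on an ArrayScan to count cells. Data were fitted bidirectionally versus DMSO.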

[19] = APR_HepG2_StressKinase_1hr: Apredica 1-hour HepG2 Assay for Stress Kinase (AID 2282906); settings: HepG2 stress kinase (phospho-c-Jun) imaging, actives raise or lower the signal
Method in brief: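 HepG2 cells dosed 0.39-200 uM (0.5% DMSO) for 1 h, then formaldehyde-fixed. Stress kinase read by phospho-c-Jun immunofluorescence using high-content imaging; bidirectional fit vs DMSO.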

Measured: AC50

C=CCOC(=O)C(C)(C)OC(=O)c1cc(-n2c(=O)cc(C(F)(F)F)n(C)c2=O)ccc1Cl
not listed: [17] | [18] | [19]
inactive: all other assays above

CO/N=C(/C1=NOCCO1)c1ccccc1Oc1ncnc(Oc2ccccc2Cl)c1F
active: [1] 10.5 µM | [17] 0.309 µM
not listed: [5] | [6] | [18] | [19]
inactive: all other assays above

Nc1c(Cl)c(F)nc(OCC(=O)O)c1Cl
not listed: [5] | [17] | [18] | [19]
inactive: all other assays above

CC1(C)C(C(=O)OC(C#N)c2cccc(Oc3ccccc3)c2)C1(C)C (stereo unspecified)
not listed: [3] | [17] | [19]
inactive: all other assays above

CCOP(=S)(OCC)Oc1nc(Cl)n(C(C)C)n1
not listed: [3] | [5] | [6] | [7] | [18] | [19]
inactive: all other assays above

O=P(O)(O)CCCl
not listed: [3] | [7] | [18]
inactive: all other assays above

CCCCOCN(C(=O)CCl)c1c(CC)cccc1CC
active: [11] 35.3 µM | [12] 31.2 µM
not listed: [3] | [6] | [7] | [17] | [19]
inactive: all other assays above

CCNC(=O)NC(=O)C(C#N)=NOC
not listed: [3] | [4] | [5] | [15] | [19]
inactive: all other assays above

COc1ccc(-c2ccccc2)cc1NNC(=O)OC(C)C
not listed: [3] | [5] | [6] | [7] | [17] | [18] | [19]
inactive: all other assays above

CN=C=S
active: [9] 69.2 µM | [16] 54.7 µM
not listed: [3] | [6] | [18]
inactive: all other assays above

CC(C)Nc1nc(Cl)nc(NC(C)C)n1
active: [17] 110 µM
not listed: [3] | [5] | [6] | [7] | [19]
inactive: all other assays above

CC1(C)CON(Cc2ccccc2Cl)C1=O
not listed: [5] | [17] | [18] | [19]
inactive: all other assays above

CC(C)N1C(=O)c2ccccc2NS1(=O)=O
not listed: [5] | [6] | [17] | [18] | [19]
inactive: all other assays above

CCOC(=O)C(C)OC(=O)c1cc(Oc2ccc(C(F)(F)F)cc2Cl)ccc1[N+](=O)[O-] (stereo unspecified)
not listed: [3] | [7] | [17] | [19]
inactive: all other assays above

Nc1cnn(-c2ccccc2)c(=O)c1Cl
not listed: [3] | [7] | [17] | [19]
inactive: all other assays above

Cc1nc(N(C)C)nc(OC(=O)N(C)C)c1C
not listed: [3] | [4] | [6] | [7] | [15] | [17] | [18]
inactive: all other assays above

COc1cc(Cl)c(OC)cc1Cl
not listed: [3] | [17] | [19]
inactive: all other assays above

O=C(O)c1c(Cl)ccc2cc(Cl)cnc12
not listed: [4] | [5] | [7] | [15] | [17] | [18]
inactive: all other assays above
